According to PubChem BioAssay AID2685 (National Center for Advancing Translational Sciences (NCATS), 2010):
The campaign covered roughly 320,000 compounds. About 2,100 (0.66%) were called active. About 53% were inconclusive and are not listed. This is one part of a sample in which actives are shown more often than they occur. Calls come from the whole dose curve; as a rule, active = well fitted inhibition curve with a large enough effect in the signal ratio, with a control signal flat (not every such curve was filed as active); inconclusive = small, poorly fitted or top-dose-only effect, or effect the other way, or a change in a side signal; inactive = flat fitted curve, though single readings scatter; the % refers to the signal ratio.
Potency is the fitted concentration of half-maximal effect.

Assay: qHTS Assay for Lipid Storage Modulators in Drosophila S3 Cells;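 for cell number change: cells counted by Cell Tracker Red CMTPX staining in the red channel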; for lipid storage change, negative = inhibition: % is set by controls: 0 for no effect and ±100 for the full control effect
Settings: BODIPY lipid droplet fluorescence, 18-24 h, cells fed with added oleic acid; cell number change: measured here: cell count max response; series mostly up to 46.1 µM; lipid storage change, negative = inhibition: at the top concentration
In short: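 Drosophila S3 cells got compounds at several concentrations plus oleic acid (400 uM solution). Laser-scanning cytometry with 488 nm excitation read lipid droplets at 500-530 nm and cells at 575-640 nm. Percent activity was relative to 20 uM Triacsin C.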
For `c1ccc(CCCN2CCOCC2)cc1`, the “outcome” value was “inactive” and the cell number change was 11.8%. In the case of `O=C(Nc1cccc(-c2csc(Nc3cccc(C(F)(F)F)c3)n2)c1)c1cc([N+](=O)[O-])cc(C(F)(F)F)c1`, the “lipid storage change, negative = inhibition” value was -7.39% (inactive) and the cell number change was -14.2%. With `CC(C)(C)CNC(=O)[C@]1(C)CCC[C@@]2(C)C3CC[C@@]4(C)C[C@]3(CCC21)CC4=O` (stereo partly specified) the “lipid storage change, negative = inhibition” value was 7.09% (inactive) and the cell number change was -13.8%. In the case of `CCc1ccc(NC(=O)CSc2nc(-c3ccc(C)cc3)nc3c2Cc2c(CO)cnc(C)c2O3)cc1`, the “lipid storage change, negative = inhibition” value was -8.05% (inactive) and the cell number change was -9.8%. In the case of `Cc1ccc(C(=O)N2CCN(Cc3ccccc3)CC2)o1`, the “lipid storage change, negative = inhibition” value was 4.58% (inactive) and the cell number change was 15.9%. In the case of `O=C(CNc1ccc2ccccc2c1)N/N=C/c1ccc([N+](=O)[O-])o1`, the “lipid storage change, negative = inhibition” value was 26.8% (inactive). In the case of `Cc1ccc(C)n1NC(=O)c1cccc(Cl)c1`, the Potency was 20.6 µM (active). With `CS(=O)(=O)c1ccc(C(=O)Nc2ccc(N3CCOCC3)cc2)c(Cl)c1` the “outcome” value was “inactive”. For `Cc1n[nH]c(C)c1S(=O)(=O)N1CCc2ccccc21`, the “outcome” value was “inactive” and the cell number change was -2.98%. For `COc1cc(/C=C2\CC/C(=C\c3ccc(OCCO)c(OC)c3)C2=O)ccc1OCCO`, the Potency was 16.4 µM (active) and the cell number change was 11.6%. For `COc1ccccc1CNS(=O)(=O)c1c(C)[nH]c(C)c1C(=O)N1CCCCC1`, the Potency was 18.4 µM (active) and the cell number change was -19.3%. For `Cc1cc(Nc2c(C)n(C)n(-c3ccccc3)c2=O)c2ccccc2n1`, the “lipid storage change, negative = inhibition” value was -9.37% (inactive) and the cell number change was -23.8%. For `O=c1oc(-c2cccs2)nc2scc(-c3cccs3)c12`, the Potency was 14.6 µM (active) and the cell number change was -10.7%. For `O=C(c1ccc([N+](=O)[O-])o1)N1CCOCC1`, the “lipid storage change, negative = inhibition” value was -11.5% (inactive) and the cell number change was -1.55%. In the case of `CCOc1ccc(OCc2ccc(C(=O)Nc3ccc(Cl)cn3)o2)cc1`, the “lipid storage change, negative = inhibition” value was 12.2% (inactive) and the cell number change was 16.1%. In the case of `CC(C)=CCN1CCN(Cc2cnc(-c3ccccc3)s2)CC1CCO` (stereo unspecified), the “lipid storage change, negative = inhibition” value was -2.06% (inactive) and the cell number change was -2.03%. In the case of `CC(=O)Nc1ccc(S(=O)(=O)NCCC(=O)NCCCc2ccccc2)cc1`, the Potency was 1.64 µM (active) and the cell number change was 6.57%. With `COc1ccc(NC(=O)N2CCCC(C(=O)NC(C)C)C2)cc1` (stereo unspecified) the “outcome” value was “inactive” and the cell number change was 10.2%. In the case of `Cc1noc(C)c1COC(=O)c1csc2c1CCCC2`, the “lipid storage change, negative = inhibition” value was -16.4% (inactive). With `Cc1cccc(-n2cc(CN3CCCN(C=O)CC3)c(-c3cccc(F)c3)n2)c1` the “lipid storage change, negative = inhibition” value was -3.6% (inactive) and the cell number change was -4.39%. For `Cc1cccc(NS(=O)(=O)c2ccc(C(=O)N3CCC3)cc2)c1C`, the “lipid storage change, negative = inhibition” value was 21.3% (inactive) and the cell number change was 19.3%. For `CCOc1ccc(C(C(=O)NCC2CCCO2)N(Cc2cccs2)C(=O)c2snc(C(N)=O)c2N)cc1` (stereo unspecified), the Potency was 1.64 µM (active) and the cell number change was 15%. For `O=C(NCCCN1CCCCC1)C1CCN(c2ncnc3c2nc2n3CCCCC2)CC1`, the “lipid storage change, negative = inhibition” value was 5.21% (inactive) and the cell number change was 15.5%. With `Cn1c(=O)c2c(O)c(Cc3ccccc3)c(=O)[nH]c2n(C)c1=O` the “lipid storage change, negative = inhibition” value was 29.3% (inactive). In the case of `COc1ccc(N(CC(=O)N2CCN(Cc3ccc4c(c3)OCO4)CC2)S(C)(=O)=O)cc1OC`, the “outcome” value was “inactive” and the cell number change was 14.4%. For `O=C(c1c[nH]c(C(=O)C(Cl)(Cl)Cl)c1)c1ccccc1Br`, the “outcome” value was “inactive” and the cell number change was 7.04%. In the case of `Cc1ccc(S(=O)(=O)N2CCN(C(=O)CSc3ncn[nH]3)CC2)cc1`, the Potency was 16.4 µM (active) and the cell number change was 5.31%. In the case of `O=C(C1CC(=O)N(c2ccccc2)C1)N1CCN(C2=NS(=O)(=O)c3ccccc32)CC1` (stereo unspecified), the “outcome” value was “inactive”. With `NC(=O)C1CCN(CC(=O)Nc2ccccn2)CC1` the “outcome” value was “inactive”. With `O=C(Nc1cc(Cl)ccc1-n1cncn1)c1ccc([N+](=O)[O-])o1` the “lipid storage change, negative = inhibition” value was 13% (inactive) and the cell number change was 8.28%. With `CCC(=O)N1CCN(c2ccc(Cl)cc2NC(=O)Cc2ccccc2)CC1` the “lipid storage change, negative = inhibition” value was 13.8% (inactive) and the cell number change was 12.9%. For `O=C(NCc1ccccc1Cl)c1cnccc1C(F)(F)F`, the “lipid storage change, negative = inhibition” value was -7.42% (inactive) and the cell number change was 0.794%. For `c1ccc(-c2csc3ncnc(NCCN4CCOCC4)c23)cc1`, the “lipid storage change, negative = inhibition” value was -15.7% (inactive) and the cell number change was -69.5%. For `O=C(Nc1ccccc1)N(CCN1CCOCC1)Cc1cccc(Cl)c1`, the “outcome” value was “inactive” and the cell number change was -10.2%. In the case of `COc1ccc(/C=C2/C(=N)N3C(=NC2=O)Sc2cc(S(C)(=O)=O)ccc23)cc1OC`, the “lipid storage change, negative = inhibition” value was -5.29% (inactive) and the cell number change was 20.5%. With `CCc1ccc(NC(=O)Cn2c(=O)n(CCC(=O)NC3CCN(Cc4ccccc4)CC3)c(=O)c3ccccc32)cc1` the “outcome” value was “inactive” and the cell number change was 3.79%. In the case of `O=C(Nc1ccccc1N1CCOCC1)c1ccc([N+](=O)[O-])o1`, the “lipid storage change, negative = inhibition” value was 2.83% (inactive) and the cell number change was -0.54%. For `COc1cc(C2CC(c3cccs3)=NN2C(=O)CCl)ccc1OC(F)F` (stereo unspecified), the Potency was 11.6 µM (active) and the cell number change was 6.96%. With `N#C/C(=C\C1=C(N2CCOCC2)C(=C/c2cccc([N+](=O)[O-])c2)/CC1)C(=O)Nc1ccccc1F` the Potency was 2.06 µM (active) and the cell number change was 1.41%. In the case of `COc1cc(C(=O)NC2CC(C)(C)Cc3c2cnn3-c2ccccc2)cc(OC)c1OC` (stereo unspecified), the “lipid storage change, negative = inhibition” value was 6.07% (inactive) and the cell number change was 9.79%. For `Cc1cc2occ(CC(=O)Nc3nccs3)c2cc1C(C)C`, the “outcome” value was “inactive”. In the case of `COC(=O)[C@@H](Cc1ccc(O)cc1)NC(=O)[C@H]1CCC(=O)N1C(=O)OCc1ccccc1`, the “lipid storage change, negative = inhibition” value was -26.1% (inactive) and the cell number change was -3.5%. For `CC(=O)N/N=C(\C)CC(=O)Nc1cccc2c1CCCC2`, the “lipid storage change, negative = inhibition” value was 18.2% (inactive) and the cell number change was -11.4%. With `COc1ccc(C(=O)Nc2ccccc2N2CCOCC2)cc1Br` the “lipid storage change, negative = inhibition” value was 5.74% (inactive) and the cell number change was -0.289%. For `CCOc1ccc(CCNC(=O)c2cccc(S(=O)(=O)N3CCN(C(C)=O)CC3)c2)cc1OCC`, the “lipid storage change, negative = inhibition” value was -10.5% (inactive) and the cell number change was -4.38%. For `CS(=O)(=O)N1CCN(c2ccccc2NC(=O)c2ccc([N+](=O)[O-])o2)CC1`, the “lipid storage change, negative = inhibition” value was -12.3% (inactive) and the cell number change was -11.1%. In the case of `CCCCNC(=O)CC1NCCNC1=O` (stereo unspecified), the “outcome” value was “inactive” and the cell number change was -9.85%.
